# Experimental data: paper PMC5540273 (PLoS ONE, 2017)
# Test system: JAK2(JH1domain-catalytic)
# 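Note: kd values determined as follow-up on hits from a single-replicate KINOMEscan panel screen.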
row,SMILES,Kd [nM]
1,Cn1cncc1C(=O)NC1CCN(c2ccnc(Nc3ccc(F)cc3)n2)C1 (centres unmarked) [GSK1379717],1500
2,COc1ccc(Nc2nccc(N3CCC(NC(=O)c4cc5ccccc5s4)C3)n2)cc1 (centres unmarked) [GSK1379738],1800
3,COc1ccc2cc(-c3nc(-c4ccccc4C(C)C)[nH]c3-c3ccncc3)ccc2c1 [SB-660566],> 10000
4,Nc1cccc(-c2ccc3c(N)n[nH]c3c2)n1 [GSK2192730],> 10000

# Test system: T1, JNK2
# T1 construct: gene MAPK9
row,SMILES,Kd [nM]
1,CNC(=O)c1ccc(C)c(-n2c(C)cc(OCc3ccc(F)cc3F)c(Br)c2=O)c1,> 10000
2,Fc1ccc(-c2nc[nH]c2-c2ccncc2)cc1 [SB-217360],85
3,CCCCc1nn2ncccc2c1-c1ccnc(NC2CC2)n1 [GW684374],1300
4,Fc1ccc(-c2nn3cccc(F)c3c2-c2ccncc2)cc1 [GW475620],230
5,Nc1nccc(-c2c(-c3ccc(F)cc3)ncn2C2CCN(Cc3ccccc3)CC2)n1 [SB-219980],43
6,Fc1ccc(-c2nc3n(c2-c2ccncc2)CCS3)cc1 [GI98581],270

# Test system: T2, JNK3
# T2 construct: gene MAPK10
row,SMILES,Kd [nM]
1,CNC(=O)c1ccc(C)c(-n2c(C)cc(OCc3ccc(F)cc3F)c(Br)c2=O)c1,> 10000
2,Fc1ccc(-c2nc[nH]c2-c2ccncc2)cc1 [SB-217360],11
3,CCCCc1nn2ncccc2c1-c1ccnc(NC2CC2)n1 [GW684374],740
4,Fc1ccc(-c2nn3cccc(F)c3c2-c2ccncc2)cc1 [GW475620],58
5,Nc1nccc(-c2c(-c3ccc(F)cc3)ncn2C2CCN(Cc3ccccc3)CC2)n1 [SB-219980],31
6,Fc1ccc(-c2nc3n(c2-c2ccncc2)CCS3)cc1 [GI98581],57

# Test system: KIT
row,SMILES,Kd [nM]
1,CS(=O)(=O)Cc1ccc(Nc2nccc(-c3c(-c4cccc(NC(=O)C5CCCCC5)c4)nn4ncccc34)n2)cc1 [GSK350559],110
2,Cc1ccc(NC(=O)Nc2ccccc2)cc1-c1ccc(C(=O)Nc2ccncc2)cc1 [GSK1398471],140
3,Cc1ccc(NC(=O)Nc2ccccc2F)cc1-c1ccc(C(=O)Nc2ccncc2)cc1 [GSK1398477],450
4,Cc1ccc(NC(=O)Nc2ccc(Cl)c(C(F)(F)F)c2)cc1-c1ccc(C(=O)Nc2ccncc2)cc1 [GSK1398470],560
5,Cc1ccc(NC(=O)c2ccc(Cl)cc2)cc1-c1ccc(C(=O)Nc2ccncc2)cc1 [GSK1398467],170
6,Cc1cnc(N)c(/C=C/c2cncc(C(=O)NCCc3ccc(Cl)cc3Cl)c2)c1.Cl [GSK190937],150
7,COc1cccc(NC(=O)Nc2ccc(C)c(-c3ccc(C(=O)Nc4ccncc4)cc3)c2)c1 [GSK1398474],73
8,Cc1ccc(NC(=O)Nc2ccc(Cl)cc2)cc1-c1ccc(C(=O)Nc2ccncc2)cc1 [GSK1398472],140

# Test system: MARK1
row,SMILES,Kd [nM]
1,COc1ccc(-c2coc3ccc(-c4nnc(C)o4)cc23)cc1,> 10000
2,O=c1cc(N2CCOCC2)nc2n(Cc3ccccc3F)ccn12 [GSK2297428],> 10000
3,Cc1ccccc1Cn1ccn2c(=O)cc(N3CCOCC3)nc12 [GSK2269905],> 10000
4,COc1cccc(NC(=O)Nc2ccc(C)c(-c3ccc(C(=O)Nc4ccncc4)cc3)c2)c1 [GSK1398474],> 10000
5,c1ccc(-c2ccnc3[nH]ccc23)cc1 [SB-693578],> 10000
